# Sampled rows, rich in hits. Any-hit rate of the full collection: about 7.7%.
# TbPYK inhibitor: T. brucei pyruvate kinase inhibition. TbPYK enzyme, Kinase-Glo Plus ATP luminescence, 45 min. Potency, µM (highest dose often 76.8 µM), without a hit: at the top dose activity, negative = inhibition, hits mostly inhibitors. 410,000 tested, 0.12% active. AID 624173; further: potency means the concentration at half of the fitted maximal effect; nearly all actives have a fitted effect of over 50% in size
#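 Screened from lowest to highest concentration, compounds were pinned into TbPYK/substrate mixtures, and ADP (130 uM final) was added. Plates sat at room temperature for 45 min prior to Kinase-Glo Plus detection by luminescence.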
# FBPA Giardia inh: blocks Giardia fructose-bisphosphate aldolase activity; A8B2U2; purified Giardia FBPA; Potency, µM (highest dose often 59.6 µM), without a hit: at the highest dose activity, negative = inhibition, most hits filed as inhibitors; 290,000 tested, 0.71% active; AID 2451; further: potency means the concentration at half of the fitted maximal effect; nearly all actives have a fitted effect of over 55% in size
# Target sequence (A8B2U2 whole entry, looked up): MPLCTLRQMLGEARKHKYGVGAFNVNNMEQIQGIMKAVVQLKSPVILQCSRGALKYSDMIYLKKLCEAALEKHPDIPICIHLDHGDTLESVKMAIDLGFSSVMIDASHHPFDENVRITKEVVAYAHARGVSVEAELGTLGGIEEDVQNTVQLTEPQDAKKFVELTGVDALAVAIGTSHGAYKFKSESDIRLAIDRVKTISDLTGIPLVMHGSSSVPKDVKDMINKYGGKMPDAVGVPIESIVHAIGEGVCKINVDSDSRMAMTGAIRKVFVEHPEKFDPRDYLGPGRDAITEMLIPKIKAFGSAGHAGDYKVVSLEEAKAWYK
#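 40 nM FBPA preincubated 10 min at RT with compound (up to 57.5 uM final), then substrate plus GAPDH/TPI/NAD/arsenate coupling and diaphorase/resazurin added. Fluorescence read after 20 min at RT, 525/598 nm.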
# Sm TGR block: blocks Schistosoma mansoni thioredoxin glutathione reductase. Q962Y6. purified TGR, DTNB reduction, TNB absorbance 405 nm. Potency, µM (top dose mostly 114 µM), without a hit: at the highest dose activity change, negative = inhibition, usual class: inhibitors. 360,000 tested, 3% active; further: potency means the concentration at half of the fitted maximal effect; nearly all actives have a fitted effect of over 60% in size
#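 Kinetic colorimetric format: TGR-catalysed, NADPH-driven DTNB reduction monitored via TNB absorbance. Enzyme dispensed at 20 nM; compound exposure 15 min at room temperature before reaction start.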
# FMDV antiviral: blocks foot and mouth disease virus. 410,000 tested, 1.2% active. Potency, µM (top dose mostly 57.9 µM), for the others: at the highest dose activity change, negative = inhibition, actives largely listed as inhibitors. FMDV antiviral cell-based qHTS. AID 1159524; calls by dose curve; tested in HEK293T cells; further: read-out not given here; potency means the concentration at half of the fitted maximal effect; nearly all actives have a fitted effect of over 45% in size
# HCMV antiviral: human cytomegalovirus inhibition; HFF cells, HCMV-luciferase reporter, 72 h; stronger effect = lower value; activity change, negative = inhibition, % at 57.5 µM; 410,000 tested, 4.5% active; AID 1259415; in the data active means activity change below about -60%; inconclusive means no clear call, values can overlap the other calls; inactive means above about -39%
#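 Two compound doses tested in HFFs infected with HCMV-luciferase, MOI 1 PFU/cell, 72 h at 37C. Lysate luminescence read with OneGlo; data normalized against buffer-only and 10uM Salinomycin inhibitor controls.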
# RE007 growth inh: less growth of the S. pombe RE007 Vpr strain; AID 651644; S. pombe RE007 Vpr strain, BacTiter-Glo ATP luminescence, 24 h; Potency, µM (highest dose often 92.2 µM), for inactives: at the highest dose activity change, negative = less growth, actives largely listed as inhibitors; 360,000 tested, 0.21% active; active means well fitted falling curve with a large enough effect; inconclusive means small, poorly fitted or top-dose-only effect; inactive means no such curve, though single readings can be large or run the other way; further: potency means the concentration at half of the fitted maximal effect; nearly all actives have a fitted effect of over 50% in size
#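 Fission yeast RE007 carrying one integrated HIV-1 vpr copy, seeded at OD 0.01 in PMG+AL medium with 23 nL pinned compound. Grown 24 h at 30 degrees; viability read by BacTiter-Glo luminescence after 5 min.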
# Numbers without * were called inactive; ? = inconclusive; . = not tested or not shown; ! = not active in a repeat; [ ] = dose if it differs, or a comment. Unless noted, the call rests on the fitted dose curve; in most records, active means well fitted curve in the direction sought with a large enough effect; inconclusive means small, poorly fitted or top-dose-only effect, or another doubt; inactive means no such curve, though single readings can be large; an effect the other way counts as inactive or inconclusive. On the % scale 0 is the no-effect control and ±100 the full control effect.
SMILES,TbPYK inhibitor,FBPA Giardia inh,Sm TGR block,FMDV antiviral,HCMV antiviral,RE007 growth inh
Cc1ccc(Nc2nc(-c3sc(NC(=O)c4cccc(Cl)c4)nc3C)cs2)cc1,.,0.0%,84.4%,.,.,.
O=C(/C=C/c1ccccc1O)c1ccco1,-11.6%,2.1%,?,?,-17.4,?
Cc1cc(C)cc(-n2c3ccc(NC(=O)Cc4cccc5ccccc45)cc3c(=O)n2C)c1,-3.9%,.,.,-5.8%,-70.5*,9.9%
CN(c1ccccc1)S(=O)(=O)c1ccc(C(=O)NCC(c2ccco2)N2CCCCC2)cc1 (stereo not given),-1.7%,.,-4.1%,?,-62.9*,-0.3%
Cc1ccc(C(C[N+](=O)[O-])c2c(C)[nH]n(-c3ccccc3)c2=O)cc1 (stereo not given),5.5%,?,-32.7%,?,-34.3,20µM*
CC1CCc2nc(N)c(C#N)c(-c3cccnc3)c2C1 (stereo not given),-6.7%,-2.1%,-12.4%,?,-66.1*,6.7%
Cc1ccc2c(n1)Oc1ccc(C(C)C(=O)OCC(=O)N(C)C)cc1C2 (stereo not given),-11.7%,.,.,.,.,.
CCCCn1ccnc1C(=O)c1cc(S(=O)(=O)N2CCOCC2)ccc1C,3.4%,-9.9%,-12.0%,-12.4%,-66.1*,-6.4%
CCOC(=O)c1cnn(-c2sc(C(=O)OCC)c(C)c2C(=O)OCC)c1N,-8.8%,.,.,.,-68.4*,-19.0%
CCOc1cc(C2c3c(n[nH]c3C)C(=O)N2c2ccc(Br)cc2)ccc1O (stereo not given),2.3%,-5.3%,11.2µM*,-1.5%,?,-8.7%
COC(=O)[C@@H]1[C@@H](CO)[C@@H]2Cn3c(ccc(Br)c3=O)[C@@H]2N1CCc1ccccc1,.,.,.,.,-32.9,.
COCCCNC(=O)c1ccc(N(C)S(C)(=O)=O)cc1,2.9%,2.5%,28.2µM*,.,-8.6,1.2%
CO[C@@H]1COC(=O)[C@H](C)NC(=O)[C@@H](C)COC(=O)[C@H](C)NC(=O)C/C=C\[C@H]1C,.,0.3%[12.9 µM],.,.,.,.
CCc1cc(=O)n2c([nH]c3ccccc32)c1C#N,2.4%,-25.1%,-16.8%,13.9%,43.9,8.0%
CO[C@H]1COC(=O)C/C=C\[C@@H](C)COC(=O)[C@@H](CCSC)NC(=O)C/C=C\[C@@H]1C,.,0.8%[12.9 µM],.,.,.,.
COc1ccc(Nc2cc3c(cn2)ncn3Cc2ccccc2)cn1,.,.,.,.,8.0,.
NC(=O)c1nsc(C(=O)N(c2ccccc2F)C(C(=O)NCc2ccc(F)cc2)c2ccc(O)cc2)c1N (stereo not given),1.7%,-6.1%,-0.3%,-12.6%,-102.4*,3.2%
CCc1cccc2c(C(=O)CN3C(=O)NC4(CCc5ccccc54)C3=O)c[nH]c12 (stereo not given),-0.5%,.,-12.5%,-27.1%,-69.4*,-1.9%
CN(C)CCC1(C2=CCCC2)CC/C(=C/c2ccc(Cl)cc2)C1=O (stereo not given),-7.7%,.,.,-21.6%,-85.9*,1.7%
Cc1nc2ccccn2c1-c1csc(NCc2ccco2)n1,3.2%,?,-8.7%,?,-12.4,-5.8%
COc1ccc(/C=C/C(=O)Nc2nc(-c3cccs3)ns2)cc1OC,4.7%,.,-3.3%,?,44.1,.
CCCCOC(=O)c1ccc(NC(=O)Cn2nnc3sc4c(c3c2=O)CCCC4)cc1,2.0%,.,0.0%,-23.3%,-8.6,.
COC(=O)c1ccc(Cn2cc(/C=C\[N+](=O)[O-])c3ccccc32)o1,-9.1%,-0.6%,-29.8%,39.8µM*,-16.1,13.5%
COc1cc(=O)n2c(c1C(=O)NC(C)c1ccco1)CCN(C(=O)c1ccnc(Cl)c1)CC2 (stereo not given),.,.,.,-5.2%,.,.
O=C(CSc1ncccn1)NCC1Cc2cccc(-c3ncccn3)c2O1 (stereo not given),.,.,.,6.2%,.,.
SMILES,TbPYK inhibitor,FBPA Giardia inh,Sm TGR block,FMDV antiviral,HCMV antiviral,RE007 growth inh
COc1ccc(OC)c(C2CC(=O)Nc3ccc4ccccc4c32)c1 (stereo not given),5.8%,.,-4.9%,-4.7%,9.6,.
CC1(C)CC(N2CCCC2)=CC(=[N+]2CCCCC2)C1,0.5%,0.8%,-5.8%,?,-92.5*,-3.7%
Cc1ccc(CCNC(=O)CCn2nc(-c3ccc(C)cc3)ccc2=O)cc1,8.2%[15.4 µM],.,8.2%,-9.7%,0.0,.
CCN(C)C(=O)C1=COC2=NC(=O)N(Cc3cccc(Cl)c3)CCN12,.,.,.,.,-7.1,.
Cc1cc(C(=O)CN2C(=O)NC3(CCCc4sccc43)C2=O)c(C)n1-c1ccc(Cl)cc1 (stereo not given),-1.3%,1.7%,2.0%,6.5%,-62.2*,-6.2%
O=C1NC(=O)N(c2ccc(Cl)cc2)C(=O)/C1=C\c1ccc(Sc2nc3ccccc3[nH]2)o1,?,-4.7%,8.91µM*,-15.3%,-9.3,-18.9%
CN(C)CCCN1c2ccccc2Sc2ccc(Cl)cc21,-3.8%,?,-5.1%,?,-66.1*!,-4.2%[18.4 µM]
COC(=O)c1nc(NC(=O)c2ccccc2Br)n[nH]1,2.2%,3.0%,6.7%,20µM*,24.6,10.8%
N[C@H](CSSC[C@@H](N)C(=O)O)C(=O)O,.,2.9%,.,.,.,.
Cc1ccc2nc(C)cc(NCCO)c2c1,0.4%,2.1%,2.5%,-2.7%,45.1,5.9%
O=C(N[C@H]1CC[C@@]23CCCN2C(=O)CCC[C@H]3[C@H]1Cc1ccccc1)C1CCOC1 (stereo not given in full),.,.,.,.,-9.7,.
Nc1ccccc1C(=O)/C=C/c1ccccc1,.,-1.8%,.,.,.,.
COc1cccc(CNC(=O)C2CCCN(S(=O)(=O)N(C)c3ccc(F)cc3)C2)c1OC (stereo not given),1.1%,.,5.6%,22.4µM*,-71.5*,.
O=C(CSc1nnc(-c2cccnc2)n1Cc1ccco1)N1c2ccccc2Sc2ccccc21,0.7%,-2.4%,25.1µM*,?,30.7,-10.7%
COC(=O)c1ccc(=O)c2nc3/c(=C/O)c(O)cc(=O)c3[nH]c12,0.7%,-21.3%,50.1µM*,-23.2%,.,17.3%
O=C(CSc1nnc(-c2ccc(F)cc2)c2ccccc12)Nc1c(F)cccc1F,-4.3%,3.9%,7.7%,-10.3%,-83.2*,0.3%
COCCC1CCCCN1Cc1nc(N2CCCCC2)c2cc(OC)c(OC)cc2n1 (stereo not given),.,.,.,-3.3%,.,.
CCC1Sc2ccc(S(=O)(=O)CCC(=O)NCc3ccco3)cc2NC1=O (stereo not given),-6.5%,-2.6%,31.6µM*,?,-31.3,-7.1%
